In article PMC4336329 (PLoS ONE, 2015):
The whole screen tested about 310,000 compounds, of which about 14,000 (4.5%) showed an effect of 50% or more. The effect is printed as a negative number. The full list was thinned out, with strong results kept by preference.

molecular target: human ether-à-go-go-related gene (hERG) potassium channel (human, UniProt Q12809); experiment: primary screen, population patch clamp on CHO cells stably expressing hERG; higher = less effect of the substance
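Note: peak tail current of the secondary pulse compared with the same well before compound.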

Sequence of human ether-à-go-go-related gene (hERG) potassium channel (Q12809 whole entry, looked up): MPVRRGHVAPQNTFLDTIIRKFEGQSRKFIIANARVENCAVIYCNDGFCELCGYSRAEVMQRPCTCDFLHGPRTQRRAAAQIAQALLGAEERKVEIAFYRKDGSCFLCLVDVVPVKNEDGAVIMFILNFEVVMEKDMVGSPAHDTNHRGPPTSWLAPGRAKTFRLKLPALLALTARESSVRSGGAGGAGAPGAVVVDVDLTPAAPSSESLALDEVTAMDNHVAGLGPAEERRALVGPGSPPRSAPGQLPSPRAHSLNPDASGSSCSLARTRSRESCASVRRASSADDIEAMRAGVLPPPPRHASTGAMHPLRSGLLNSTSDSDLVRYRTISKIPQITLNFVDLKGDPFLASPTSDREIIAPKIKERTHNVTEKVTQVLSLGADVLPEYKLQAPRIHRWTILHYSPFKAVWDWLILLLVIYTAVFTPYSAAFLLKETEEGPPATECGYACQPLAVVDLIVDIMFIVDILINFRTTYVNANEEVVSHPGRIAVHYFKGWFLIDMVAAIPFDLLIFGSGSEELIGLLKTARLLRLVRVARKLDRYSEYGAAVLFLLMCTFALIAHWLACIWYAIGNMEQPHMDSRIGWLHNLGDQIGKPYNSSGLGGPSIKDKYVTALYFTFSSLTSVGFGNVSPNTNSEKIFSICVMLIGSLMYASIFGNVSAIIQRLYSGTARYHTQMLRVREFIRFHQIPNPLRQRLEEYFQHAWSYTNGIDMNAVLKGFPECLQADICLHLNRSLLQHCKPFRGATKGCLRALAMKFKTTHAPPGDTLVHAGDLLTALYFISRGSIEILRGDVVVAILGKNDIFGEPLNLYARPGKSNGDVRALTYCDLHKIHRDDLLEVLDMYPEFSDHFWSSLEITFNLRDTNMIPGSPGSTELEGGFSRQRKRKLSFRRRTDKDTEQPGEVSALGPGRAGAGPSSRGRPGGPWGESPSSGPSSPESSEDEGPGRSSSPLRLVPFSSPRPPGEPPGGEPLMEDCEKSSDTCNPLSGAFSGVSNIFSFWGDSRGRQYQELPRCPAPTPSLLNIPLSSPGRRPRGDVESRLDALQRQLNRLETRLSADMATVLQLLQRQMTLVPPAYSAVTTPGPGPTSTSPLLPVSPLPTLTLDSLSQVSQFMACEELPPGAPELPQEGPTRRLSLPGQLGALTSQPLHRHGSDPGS

| Compound | hERG current change (%, negative = inhibition) at 10uM [%] |
| --- | --- |
| O=C(NC1CCCC1)C(c1ccncc1)N(C(=O)c1ccco1)c1ccccc1 (stereo not shown) | -5.61 |
| O=c1oc2ccc(Cl)cc2cc1-c1ccccc1 | 22.4 |
| O=c1c2ccccc2nc(SCc2ccccc2)n1Cc1ccco1 | 1.3 |
| CC(C)c1ccc(NC(=S)NC2CCN(Cc3ccccc3)CC2)cc1 | -17.4 |
| CCOC(=O)c1cc2sc(C)cc2n1CC(=O)N1CCN(C(=O)c2ccco2)CC1 | -8.61 |
| COC(=O)COc1ccc2occ(C(C)=O)c2c1 | -3.74 |
| O=C(NCc1cccnc1)Nc1ccc(Cl)c(Cl)c1 | -0.174 |
| CCOC(=O)c1cccc(NC(=O)c2cc(C)nn2-c2ccccc2)c1 | -50.5 |
| Cc1ccc(OCC(=O)Nc2ccc3c(c2)nc(CCN2CCCCC2)n3C)cc1 | -82.3 |
| COc1ccc(CN(C(=O)CN2C(=O)c3ccccc3S2(=O)=O)C(C(=O)NCC2CCCO2)c2ccco2)cc1 (stereo not shown) | -4.57 |
| O=C(O)c1nn(-c2cccc(C(F)(F)F)c2)ccc1=O | 21.5 |
| COc1ccc(NC(=O)CSc2nnc3ccc(-c4cccnc4)nn23)cc1 | -46.4 |
| CCN(CC(=O)NC(=O)NC1CCCCC1)Cc1nc2ccccc2c(=O)[nH]1 | -8.1 |
| O=C(c1cc(COc2ccccc2)on1)N1CCCC(OCc2cccnc2)C1 (stereo not shown) | -16.6 |
| CCOCCn1c(CN2CCN(c3ccccc3)CC2)nc2c1c(=O)n(C)c(=O)n2C | -22.1 |
| O=C(CCc1nnc2ccc(NCc3ccco3)nn12)N1CCN(c2ccccc2)CC1 | -56.3 |
| CC(/C=N/NC(=O)c1ccc(Br)cc1)=C\c1ccccc1 | -3.38 |
| CC(=O)c1c(C)[nH]c(C(=O)CSc2nc3ccccc3c(=O)n2CCCN2CCOCC2)c1C | -15.5 |
| Cc1ccc(NC(=O)CN2CCOCC2)cc1C | 14.3 |
| CCCSCCCNC(=O)CN1C(=O)COc2ccc(S(=O)(=O)N3CCCC3)cc21 | 2.87 |
| CCCC(c1nnnn1Cc1ccc(OC)cc1)N1CCN(c2ccccc2OC)CC1 (stereo not shown) | -8.59 |
| Cc1ccccc1C(=O)NC(=S)Nc1ccc2[nH]c(=O)[nH]c2c1 | 23.1 |

| Compound | hERG current change (%, negative = inhibition) at 10uM [%] |
| --- | --- |
| CCc1ccc(C(=O)COC(=O)CNC(=O)Cc2ccccc2)cc1 | 0.382 |
| CCN1CCN(C(=O)/C(C#N)=C/c2ccc(OC(F)F)cc2)CC1.Cl | -74.3 |
| O=C(CN(Cc1ccccc1)C(=O)CCC(=O)Nc1nccs1)NCc1ccc(F)cc1 | -1.38 |
| CCC(=O)Nc1ccc2c(c1)nc(CCN1CCN(C)CC1)n2C | 29.3 |
| CCN(CC(=O)NCc1ccc(Cl)cc1)C(=O)CSc1ccc(Br)cc1 | -79.2 |
| CC(=O)c1cccc(CN2CCC(CO)(Cc3ccccc3)CC2)c1 | -22.9 |
| CCC(=O)NC(NC(=S)Nc1ccccc1Br)C(Cl)(Cl)Cl (stereo not shown) | 18.2 |
| c1ccc(-n2nnnc2Oc2ccc(-n3ccnc3)cc2)cc1 | -54 |
| CCCCCC(=O)NNC(=O)Cc1ccc([N+](=O)[O-])cc1 | -1.38 |
| O=C(NCc1ccccc1F)C(=O)NCC1OCCCN1S(=O)(=O)c1cccs1 (stereo not shown) | 9.19 |
| Cc1ccc(OCC(=O)NNC(=S)NC(=O)C2CC2)c(C)c1 | 23.2 |
| COCCC(=O)N1CCCC(C(=O)c2ccc(Oc3ccccc3)cc2)C1 (stereo not shown) | -79.3 |
| O=S1(=O)[C@H]2C[C@@H]3C=C[C@@]2(CN1Cc1ccc(F)cc1)O3 | -25.2 |
| CC(=O)N1CC(C)Sc2ccc(S(=O)(=O)NCc3ccccc3Cl)cc21 (stereo not shown) | -8.78 |
| CCCn1c(C(O)c2ccc(C)cc2)nc2ccccc21 (stereo not shown) | 15.8 |
| O=C(OCC(=O)N1CCCC1=O)c1cc(S(=O)(=O)N2CCOCC2)ccc1F | -22.5 |
| CC(C)(C)OC(=O)N1CCC(c2cc(-c3cccs3)n[nH]2)CC1 | -1.2 |
| CCN1CCN(Cc2cc(Br)ccc2O)CC1 | -22.7 |
| CCn1c2nc(SCCN3CCOCC3)nnc2c2cc(C)cc(C)c21 | -95.3 |
| Cc1ccc(S(=O)(=O)Oc2ccc(/C=N/NC(=O)c3c(Cl)cnn3C)cc2)cc1 | -8.14 |
| Cc1ccc(F)c(NC(=O)C2CCCCC2C(=O)O)c1 (stereo not shown) | 8.23 |
| COc1ccc([N+](=O)[O-])cc1N(CC(=O)N1CCN(Cc2ccccc2)CC1)S(C)(=O)=O | 5.94 |

| Compound | hERG current change (%, negative = inhibition) at 10uM [%] |
| --- | --- |
| CNS(=O)(=O)c1ccc(OC)c(-c2nnc3c4ccccc4c(C)nn23)c1.Cl | 7.8 |
| CCC(O)C1CCN(Cc2cn(-c3ccc(OC)cc3)nc2-c2cccc(F)c2)CC1 (stereo not shown) | -75.3 |
| O=C(NCCc1ccccc1)c1ccc(Cl)c(S(=O)(=O)N2CCCC2)c1 | -23.1 |
| O=C(NCc1ccc(Cl)cc1)C1CCCN(c2ncnc3c2nc2n3CCCCC2)C1 (stereo not shown) | -55.4 |
| O=c1c2cn[nH]c2nc(SCc2cc(=O)n3cc(Br)ccc3n2)n1-c1ccc(Br)cc1 | -24.8 |
| CCN(Cc1ccc(OC)c(COC)c1)CC1CCCN(CCc2cccc(OC)c2)C1 (stereo not shown) | -26.3 |
| Cc1cc(C(=O)Nc2c(F)c(F)c(F)c(F)c2F)n(-c2ccccc2)n1 | -59.1 |
| Clc1ccc(-c2noc(CN(Cc3ccccn3)CC3CCCO3)n2)cc1 (stereo not shown) | -28.5 |
| COCCN1C=C2C(=O)C(C)(OC(=O)CCc3ccccc3)C(=O)C=C2C=C1c1ccc(C#N)cc1 (stereo not shown) | -72.4 |
| N#Cc1nccnc1N1CCN(C(=O)Nc2ccccc2)CC1 | 5.22 |
| COc1ccccc1N1CCN(CCCCCCOc2ccc(F)cc2)CC1 | -67.2 |
| COc1ccccc1N1CCN(CCCNC(=O)Nc2ccccc2)CC1 | -59.8 |
| CC(C)c1ccc(NC(=O)C(c2ccccc2)N2CCOCC2)cc1 (stereo not shown) | -12.2 |
| CCOC(=O)C1(CCOc2ccccc2)CCN(CC2CC2)CC1 | -47.4 |
| CCOc1cc(CNc2ccc3[nH]c(=O)[nH]c3c2)ccc1OCC(=O)NC(C)(C)C | 12.4 |
| O=C(O)CCSc1nnc(-c2cccnc2)n1-c1ccccc1 | 11.2 |
| CCOc1ccc(CCNC(=O)c2cccnc2N2CCCC2)cc1OCC | 13.2 |
| CCCCN(C)C(=O)c1nc2ccccn2c1CNCCCn1ncc2ccccc21 | -55 |
| CCOc1ccc(NC(=O)c2cccc3c2C(=O)N(Cc2cccnc2)C3)cc1 | -22 |
| COc1ccc(OC)c(CNC(=O)C2CCCN(c3ncnc4c3nc3n4CCCCC3)C2)c1 (stereo not shown) | -59 |
| Cc1ccc(S(=O)(=O)N(C)C)cc1-n1c(SCC(=O)Nc2ccc(F)c(F)c2F)nc2ccccc2c1=O | 8.58 |
| COc1cccc(C(=O)C2CCCN(Cc3cccc(OCCO)c3)C2)c1 (stereo not shown) | -48.7 |

| Compound | hERG current change (%, negative = inhibition) at 10uM [%] |
| --- | --- |
| CCCCNC(=O)N1CCN(c2ccccc2OCC)CC1 | -0.115 |
| O=C(O)c1ccc(NC(=O)c2cccc(C(=O)Nc3ccc(C(=O)O)cc3)c2)cc1 | 7.31 |
| CC1CCN(C(=O)C(NS(=O)(=O)c2cccc3nsnc23)C(C)C)CC1 (stereo not shown) | -5.48 |
| O=Cc1ccccc1-c1cn(CN2C(=O)c3ccccc3C2=O)nn1 | 3.42 |
| Cc1ccc(C(=O)N/N=C2\CCSC2)cc1[N+](=O)[O-] | -2.95 |
| Cn1c(CNc2nc3ccccc3n2C)nc2ccccc21 | -15.2 |
| O=c1[nH]nc(Cc2ccc([N+](=O)[O-])cc2)c2ccccc12 | -70.2 |
| Cc1ccc(C(=O)N[C@H](C(=O)Nc2sccc2C(N)=O)C(C)C)cc1 | 5.47 |
| C(#CCN1CCOCC1)COCC#Cc1ccccc1.Cl | -2.16 |
| CN1CCN(c2nc3c(c(=O)[nH]c(=O)n3C)n2Cc2ccc([N+](=O)[O-])cc2)CC1 | -59 |
| COCCN1CCN(C(=O)c2cc(COc3cc(C)ccc3C)on2)CC1 | 1.06 |
| CC(OC(=O)CCc1c[nH]c2ccccc12)C(=O)c1ccccc1 (stereo not shown) | -17.8 |
| CCC1CCCCN1C(=O)CSc1nc(C)cc(C)n1 (stereo not shown) | -12.8 |
| CCSc1nc2c(c(=O)[nH]c(=O)n2C)n1C/C=C(/C)Cl | -17.2 |
| O=C(O)CCSc1nc2ccc(Br)cc2[nH]1 | 8.75 |
| Cc1ccccc1-c1nc(CN2CCC(C(=O)NC3CC3)CC2)c(C)o1 | -33 |
| COC(=O)C1C2C=CC3(CN(c4ccc(Cl)c(F)c4)C(=O)C13)O2 (stereo not shown) | 4.99 |
| CCOC(=O)c1c(C)[nH]c(C(=O)COC(=O)CN2C(=O)C3CCCCC3C2=O)c1C (stereo not shown) | -16.8 |
| Cc1cc(-c2ccccc2)c(C#N)c(SCC(N)=O)n1 | -3.47 |
